In PubChem BioAssay AID2284369 (EPA ToxCast) one finds AC50 and outcome data, which are given here for 4 molecules.

Results filed as inconclusive are left out. Calls of active or inactive are those of the source. Rule for the calls: active = hit-call score of the fitted dose curve at least 0.9, where 1 is the maximum; inconclusive = response in the unintended direction; inactive = score below 0.9.

The subject of the assay is frog Estrogen Receptor (ER1), gene 398734. As to the kind of experiment: ATG_frER1_EcoTox2: Attagene TRANS-FACTORIAL EcoTox-2 HepG2 Assay for frog Estrogen Receptor (ER1). The procedure: ATG_EcoTox2 is a cell-based, multiplexed assay created by modifying the existing Attagene TRANS-FACTORIAL system to include a panel of nuclear receptors from some or all the following species: human (Homo sapiens), african clawed frog (Xenopus laevis), rainbow trout (Oncorhynchus mykiss), japanese medaka (Oryzias latipes), and zebrafish (Danio rerio). The ECOTOX2-FACTORIAL format uses HepG2, a human liver cell line, with measurements taken at 24 hours after chemical dosing in a 24-well plate. ATG_frER1_EcoTox2 is one of 29 assay components calculated in the ATG_EcoTox2 assay. It is designed to make measurements of mRNA induction, a form of inducible reporter, as detected with fluorescence intensity signals by Reverse transcription polymerase chain reaction (RT-PCR) and Capillary electrophoresis technology.The assay endpoint ATG_frER1_EcoTox2 was analyzed in the positive analysis fitting direction relative to DMSO as the negative control and baseline of activity. Using a type of inducible reporter, measures of mRNA for gain-of-signal activity can be used to understand the reporter gene at the transcription factor-level as they relate to the gene ER. Furthermore, this assay endpoint can be referred to as a primary readout, because this assay has produced multiple assay endpoints where this one serves a reporter gene function. To generalize the intended target to other relatable targets, this assay endpoint is annotated to the nuclear receptor intended target family, where the subfamily is steroidal.
Human liver HepG2 cells are transiently transfected with multiple reporter transcription units (MRTUs) in 6-well plates using FuGene 6 reagent (Roche; 3 ml FuGene/1 mg DNA). The MRTU constructs are regulated by a cis-regulating element (promoter). Each RTU expresses a GAL4-UAS that regulates the transcription of a nearby target reporter gene sequence. A major difference between the CIS and TRANS system is that in CIS activities of endogenous TFs are measured, whereas the TRANS assay evaluates changes in activities of exogenous, chimeric NR-Gal4 proteins. […] At the end of 24 hour incubation, total RNA was isolated using TriZol reagent (Invitrogen). The isolated RNA is then reverse-transcribed using oligo(dT) primer and Mo-MLV reverse transcriptase (Invitrogen) with DNAse I (Ambion) treatment for 30 min. The one-tenth of the produced cDNA was amplified by PCR using Taq DNA polymerase (Invitrogen) and two reporter sequence-specific primers. […] The fragments were purified using Qiaquick PCR columns (Qiagen), analyzed on an ABI 3130xL genetic analyzer (Applied Biosystems) with peak positions identified by using a set of X-rhodamine (ROX)-labeled MapMarker1000 molecular weight standards (BioVentures). […]
As usually defined, the AC50 is the concentration giving half of the maximal activity seen. Take `O=C(O)C(F)(F)C(F)(F)C(F)(F)C(F)(F)C(F)(F)C(F)(F)C(F)(F)F`: the AC50 is 75 µM (active).

On to `CCCCOCN(C(=O)CCl)c1c(CC)cccc1CC`, for which the molecule was called inactive.

For `O=S(=O)(O)C(F)(F)C(F)(F)C(F)(F)C(F)(F)C(F)(F)C(F)(F)F`, the molecule was called inactive.

As to `O=P(Oc1ccccc1)(Oc1ccccc1)Oc1ccccc1`, the result was inactive.
